Results from PubChem BioAssay (NCI).
This is part of a sample that, as a whole, favours compounds with a hit. Of some 79,000 tested, about 15% had one in any assay. A number with no mark means an inactive call. Calls of active or inactive are those of the source. No stated cut-off is given here; in the data, active means growth inhibition above about 70%; inactive means the rest.

Assay: NCI Yeast Anticancer Drug Screen. Data for the CLN2oe strain (AID 163);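 further: 0% = growth of vehicle-only control cultures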
Conditions: S. cerevisiae CLN2oe strain, stronger effect = higher value
Method: Growth inhibition of yeast strains with defined genetic alterations is measured as a screen for potential anti-cancer activity. Selected strains with alterations in DNA damage repair or cell cycle control were exposed to compounds and growth inhibition was measured relative to vehicle treated controls. The strain used in this assay is CLN2oe

Row | SMILES | growth inhibition (at 1.2 µM) [%] | growth inhibition (at 3.7 µM) | growth inhibition (at 11.0 µM) | growth inhibition (at 33.0 µM) | growth inhibition (at 100.0 µM)
1 | CCN(CC)C(=S)N/N=C(\C)c1ccccc1O | 13 | -5% | 42% | 96% (active) | 99% (active)
2 | Nc1cccc(-c2cc[cH-]c2)c1.[Fe+2].c1cc[cH-]c1 | -11 | -5% | -6% | -1% | 64%
3 | O=C(O)C(=Cc1ccc(-c2ccccc2)cc1)C(=O)O | 5 | 7% | 22% | 56% | 88% (active)
4 | CCc1c(Cl)c(C)c(Cl)c(O)c1Cl | 13 | 17% | 11% | 90% (active) | 99% (active)
5 | CC1=CC(C)(C)SC(SSSC2=NC(C)=CC(C)(C)S2)=N1 | -10 | -17% | -14% | -13% | 13%
6 | O=C1C2=C(c3ccccc31)C(c1ccccc1)N1C(=O)CSC1=N2 (stereo not given) | 14 | 4% | 9% | -3% | 54%
7 | CCN(CC)CCC(=O)Nc1ccc2sc3ccccc3c(=O)c2n1 | 0 | -13% | -5% | 6% | 8%
8 | CC(C)NCCCNc1c2ccccc2nc2cccc([N+](=O)[O-])c12 | 35 | 88% (active) | 96% (active) | 97% (active) | 98% (active)
